Measured values reported in PubChem BioAssay (EPA / NIEHS).
Several values for one entry are separate records, joined by “and”; a condition that tells them apart may be missing. Equal values may be shown once. Results filed as inconclusive are left out. Activity calls are given as the source filed them. The calls were made as follows, unless noted: active = hit-call score of the fitted dose curve at least 0.9, where 1 is the maximum; inactive = score below 0.9.

Key:
[1] = read-out: Monocyte Chemoattractant Protein-1 (MCP1), CCL2 (gene 6347); assay: BSK_SAg_MCP1: BioMAP Diversity Plus: SAg Assay for Monocyte Chemoattractant Protein-1 (MCP1) Biomarker Activity (AID 2283090); conditions: primary human HUVEC with PBMC; actives raise or lower the signal
Summary of the method: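 Values derive from bidirectional fitting of ELISA-measured MCP1 against DMSO controls. Readings were taken 24 h after dosing human vascular endothelial cells co-cultured with peripheral blood mononuclear cells under superantigen stimulation.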

[2] = read-out: E-selectin (Homo sapiens) (UniProt P16581); assay: BSK_SAg_Eselectin: BioMAP Diversity Plus: SAg Assay for Eselectin Biomarker Activity (AID 2283091); conditions: primary human HUVEC with PBMC; actives raise or lower the signal
Summary of the method: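 HUVEC co-cultured with PBMC, compound dosed then read at 24 h; E-selectin measured by ELISA. Activity fitted bidirectionally against DMSO as negative control and baseline.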

[3] = read-out: Monokine induced gamma interferon (MIG), CXCL9 (gene 4283); assay: BSK_SAg_MIG: BioMAP Diversity Plus: SAg Assay for Monokine induced gamma interferon (MIG) Biomarker Activity (AID 2283092); conditions: primary human HUVEC with PBMC; actives raise or lower the signal
Summary of the method: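 Endothelial cells and PBMC were co-cultured, exposed to test chemicals, and sampled 24 h later. MIG was measured by ELISA, and responses were fitted in both directions relative to DMSO.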

[4] = BSK_SAg_PBMCCytotoxicity: PBMC Cytotoxicity Assessment in the BioMAP Diversity Plus: SAg Assay (AID 2283093); conditions: primary human HUVEC with PBMC;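 also: PBMC viability measured as Alamar Blue reduction fluorescence at 546/580 nm; fitted both ways against DMSO so a hit may be loss or gain of signal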;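 as to AC50: PBMC superantigen activated with SEB plus TSST-1 one hour after compound addition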
Summary of the method: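 Alamar Blue reduction (6 h, 546/580 nm) reports PBMC cytotoxicity after 90 h superantigen activation (SEB, TSST-1; 20 ng/mL final each) with 1 h compound pre-treatment. Gain or loss of signal fitted versus DMSO.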

[5] = read-out: Interleukin-8 (IL8), CXCL8 (gene 3576); assay: BSK_SAg_IL8: BioMAP Diversity Plus: SAg Assay for Interleukin-8 (IL8) Biomarker Activity (AID 2283094); conditions: primary human HUVEC with PBMC; actives raise or lower the signal
Summary of the method: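 Primary human endothelial cells with PBMC, exposed 24 h; IL-8 determined by ELISA, analysed bidirectionally relative to DMSO.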

[6] = BSK_SAg_Proliferation: Cell Proliferation Assessment in the BioMAP Diversity Plus: SAg Assay (AID 2283095); conditions: primary human HUVEC with PBMC;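 also: relative cell number as total protein by SRB absorbance in sub-confluent culture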
Summary of the method: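 A human primary co-culture of umbilical vein endothelium and blood mononuclear cells receives compound; relative cell number is quantified at 96 h by SRB staining and 560 nm absorbance, with DMSO-referenced bidirectional curve fitting.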

[7] = BSK_SAg_SRB: Viability Assessment in the BioMAP Diversity Plus: SAg Assay (AID 2283096); conditions: primary human HUVEC with PBMC;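 also: cells read one day after compound addition; hits may be either gain or loss of signal compared with DMSO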
Summary of the method: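 This overt-cytotoxicity endpoint quantifies protein in human endothelial/PBMC co-cultures at 24 h using SRB absorbance (560 nm) after trichloroacetic acid fixation. Values reflect signal change from the DMSO negative control, fitted bidirectionally.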

[8] = target: human CYP2B6, CYP2B6 (gene 1555) (UniProt P20813); assay: NVS_ADME_hCYP2B6: NovaScreen (NVS) CYP450-related Enzyme Activity (ADME) Assay for human CYP2B6 (AID 2283101; active = hit-call score of the fitted dose curve at least 0.9, where 1 is the maximum)
Summary of the method: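 Cell-free recombinant enzyme assay with a fluorogenic substrate; fluorescence intensity read 1 hour after dosing. Loss of signal relative to acetonitrile negative control indicates inhibition. Primary screen run in duplicate at 10 uM, actives then tested in concentration series.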

[9] = target: human CYP2D6, CYP2D6 (gene 1565) (UniProt P10635); assay: NVS_ADME_hCYP2D6: NovaScreen (NVS) CYP450-related Enzyme Activity (ADME) Assay for human CYP2D6 (AID 2283107; active = hit-call score of the fitted dose curve at least 0.9, where 1 is the maximum)
Summary of the method: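 Cell-free assay using recombinant enzyme expressed in insect cells, with fluorescence-intensity readout of enzyme activity 1 hour after chemical dosing. Loss of signal versus acetonitrile negative control indicates inhibition. Primary screen ran in duplicate at 10 uM; actives were retested in concentration series.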

[10] = target: human CYP2C9, CYP2C9 (gene 1559) (UniProt P11712); assay: NVS_ADME_hCYP2C9: NovaScreen (NVS) CYP450-related Enzyme Activity (ADME) Assay for human CYP2C9 (AID 2283108; active = hit-call score of the fitted dose curve at least 0.9, where 1 is the maximum)
Summary of the method: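 Cell-free assay of recombinant human CYP2C9 produced in Sf9 cells, with enzyme activity read by fluorescence intensity 0.75 h after compound addition. Loss of signal versus an acetonitrile negative control indicates inhibition. Primary screen used 10 uM in duplicate; actives were retested in concentration series.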

[11] = target: Cytochrome P450 3A4 (Homo sapiens) (UniProt P08684); assay: NVS_ADME_hCYP3A4: NovaScreen (NVS) CYP450-related Enzyme Activity (ADME) Assay for human CYP3A4 (AID 2283110; active = hit-call score of the fitted dose curve at least 0.9, where 1 is the maximum)
Summary of the method: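 Activity is derived from decreased fluorescence intensity relative to acetonitrile, measured 0.33 hour after dosing insect-cell-expressed CYP3A4 in a cell-free format. Screening used 10 uM in duplicate before concentration-response follow-up.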

[12] = target: human CYP19A1, CYP19A1 (gene 1588) (UniProt P11511); assay: NVS_ADME_hCYP19A1: NovaScreen (NVS) CYP450-related Enzyme Activity (ADME) Assay for human CYP19A1 (AID 2283098; active = hit-call score of the fitted dose curve at least 0.9, where 1 is the maximum)
Summary of the method: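 Compounds were first screened at 10 uM in duplicate against purified enzyme, with a fluorogenic substrate and fluorescence intensity detection after 0.5 h. Inhibition appears as reduced signal against acetonitrile control.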

[13] = target: human CYP1A2, CYP1A2 (gene 1544) (UniProt P05177); assay: NVS_ADME_hCYP1A2: NovaScreen (NVS) CYP450-related Enzyme Activity (ADME) Assay for human CYP1A2 (AID 2283102; active = hit-call score of the fitted dose curve at least 0.9, where 1 is the maximum;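 also: potency for inhibition since loss of fluorescence marks reduced CYP1A2 activity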)
Summary of the method: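 Cell-free recombinant human CYP1A2 expressed in insect cells, with fluorogenic substrate; fluorescence intensity read 0.5 h after dosing. Loss of signal relative to acetonitrile baseline scored. Primary screen in duplicate at 10 uM; actives retested in concentration series.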

[14] = target: human CYP1A1, CYP1A1 (gene 1543) (UniProt P04798); assay: NVS_ADME_hCYP1A1: NovaScreen (NVS) CYP450-related Enzyme Activity (ADME) Assay for human CYP1A1 (AID 2283100; active = hit-call score of the fitted dose curve at least 0.9, where 1 is the maximum)
Summary of the method: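 Cell-free fluorescence assay of recombinant human CYP1A1 activity with a specific substrate, read 1 h after dosing. Compounds were screened in duplicate at 10 uM, then hits tested in concentration-response up to 20 uM; acetonitrile served as baseline.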

[15] = target: Cytochrome P450 2C19 (Homo sapiens) (UniProt P33261); assay: NVS_ADME_hCYP2C19: NovaScreen (NVS) CYP450-related Enzyme Activity (ADME) Assay for human CYP2C19 (AID 2283113; active = hit-call score of the fitted dose curve at least 0.9, where 1 is the maximum;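 also: potency for inhibition seen as loss of fluorescent signal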)
Summary of the method: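 Cell-free assay of recombinant human CYP2C19 expressed in insect cells, with a fluorogenic substrate; fluorescence intensity read 1 hour after dosing. Loss of signal relative to acetonitrile negative control indicates inhibition. Primary screen at 10 uM in duplicate, then concentration series.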

human CYP2C9, CYP2C9 (gene 1559), sequence (P11712 whole entry, looked up): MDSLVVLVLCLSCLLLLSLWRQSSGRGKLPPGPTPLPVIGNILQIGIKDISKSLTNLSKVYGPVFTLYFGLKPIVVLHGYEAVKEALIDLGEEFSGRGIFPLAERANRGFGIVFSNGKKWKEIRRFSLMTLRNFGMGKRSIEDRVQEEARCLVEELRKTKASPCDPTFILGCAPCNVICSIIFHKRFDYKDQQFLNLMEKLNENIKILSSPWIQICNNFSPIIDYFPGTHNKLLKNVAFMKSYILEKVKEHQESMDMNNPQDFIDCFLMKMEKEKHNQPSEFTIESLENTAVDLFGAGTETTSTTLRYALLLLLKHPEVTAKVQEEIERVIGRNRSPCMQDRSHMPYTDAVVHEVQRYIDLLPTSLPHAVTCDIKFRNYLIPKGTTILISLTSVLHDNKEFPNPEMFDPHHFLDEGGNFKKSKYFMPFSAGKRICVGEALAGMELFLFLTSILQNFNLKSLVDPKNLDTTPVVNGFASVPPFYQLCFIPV
E-selectin (Homo sapiens), sequence (P16581 whole entry, looked up): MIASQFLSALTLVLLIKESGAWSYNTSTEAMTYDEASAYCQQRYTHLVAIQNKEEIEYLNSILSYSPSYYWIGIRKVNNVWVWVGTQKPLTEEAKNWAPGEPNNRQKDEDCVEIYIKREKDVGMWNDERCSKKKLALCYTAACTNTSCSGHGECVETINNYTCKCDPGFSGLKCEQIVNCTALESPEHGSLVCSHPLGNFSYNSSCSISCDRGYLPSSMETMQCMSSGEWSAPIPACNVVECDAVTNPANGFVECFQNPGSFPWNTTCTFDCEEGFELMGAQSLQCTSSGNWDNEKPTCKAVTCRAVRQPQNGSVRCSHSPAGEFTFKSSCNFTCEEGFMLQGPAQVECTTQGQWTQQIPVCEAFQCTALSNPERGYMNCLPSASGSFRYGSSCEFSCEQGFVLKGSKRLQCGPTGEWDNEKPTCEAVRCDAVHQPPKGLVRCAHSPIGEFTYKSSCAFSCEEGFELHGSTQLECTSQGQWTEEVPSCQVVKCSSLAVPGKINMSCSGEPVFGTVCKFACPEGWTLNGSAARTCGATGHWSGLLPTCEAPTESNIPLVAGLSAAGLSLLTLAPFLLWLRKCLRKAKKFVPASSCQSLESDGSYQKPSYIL
human CYP2B6, CYP2B6 (gene 1555), sequence (P20813 whole entry, looked up): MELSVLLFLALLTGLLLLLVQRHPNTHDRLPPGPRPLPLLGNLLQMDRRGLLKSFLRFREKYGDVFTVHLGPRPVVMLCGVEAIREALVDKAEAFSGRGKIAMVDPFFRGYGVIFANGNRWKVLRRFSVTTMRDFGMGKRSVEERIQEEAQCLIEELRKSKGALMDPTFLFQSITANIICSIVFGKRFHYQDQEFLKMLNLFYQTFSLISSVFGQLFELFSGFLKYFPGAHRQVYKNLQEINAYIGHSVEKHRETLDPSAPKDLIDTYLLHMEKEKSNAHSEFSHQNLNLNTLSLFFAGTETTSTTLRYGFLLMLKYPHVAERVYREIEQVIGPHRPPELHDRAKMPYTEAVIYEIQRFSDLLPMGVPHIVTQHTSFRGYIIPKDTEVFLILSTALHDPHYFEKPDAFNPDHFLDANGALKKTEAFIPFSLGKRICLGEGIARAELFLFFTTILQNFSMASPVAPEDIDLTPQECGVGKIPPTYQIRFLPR
Cytochrome P450 3A4 (Homo sapiens), sequence (P08684 whole entry, looked up): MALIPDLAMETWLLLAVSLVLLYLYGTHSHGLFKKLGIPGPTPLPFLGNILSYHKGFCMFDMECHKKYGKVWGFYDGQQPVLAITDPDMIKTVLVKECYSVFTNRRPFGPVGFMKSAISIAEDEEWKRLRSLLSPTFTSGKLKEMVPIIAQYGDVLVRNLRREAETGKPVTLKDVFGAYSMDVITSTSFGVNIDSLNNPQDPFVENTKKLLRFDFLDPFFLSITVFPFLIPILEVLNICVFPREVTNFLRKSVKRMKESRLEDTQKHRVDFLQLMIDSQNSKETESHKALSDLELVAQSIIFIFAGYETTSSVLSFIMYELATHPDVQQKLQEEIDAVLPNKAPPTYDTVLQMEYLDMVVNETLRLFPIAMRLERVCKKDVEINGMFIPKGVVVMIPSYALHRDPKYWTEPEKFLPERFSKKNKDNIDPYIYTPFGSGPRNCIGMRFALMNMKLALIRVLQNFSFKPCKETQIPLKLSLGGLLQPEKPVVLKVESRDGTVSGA
human CYP1A2, CYP1A2 (gene 1544), sequence (P05177 whole entry, looked up): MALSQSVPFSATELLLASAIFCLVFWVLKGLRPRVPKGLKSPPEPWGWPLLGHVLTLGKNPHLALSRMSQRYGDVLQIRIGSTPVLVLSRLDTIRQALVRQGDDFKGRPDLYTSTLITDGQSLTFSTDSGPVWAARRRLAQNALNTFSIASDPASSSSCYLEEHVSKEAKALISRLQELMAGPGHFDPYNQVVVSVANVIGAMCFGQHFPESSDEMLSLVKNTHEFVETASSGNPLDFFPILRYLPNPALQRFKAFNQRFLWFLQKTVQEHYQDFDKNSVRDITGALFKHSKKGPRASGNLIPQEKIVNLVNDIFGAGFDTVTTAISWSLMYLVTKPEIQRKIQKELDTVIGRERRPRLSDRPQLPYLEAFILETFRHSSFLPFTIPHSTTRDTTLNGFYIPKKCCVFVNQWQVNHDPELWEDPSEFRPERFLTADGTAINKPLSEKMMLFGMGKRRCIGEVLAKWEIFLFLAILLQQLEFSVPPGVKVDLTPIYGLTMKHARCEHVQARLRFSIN
human CYP1A1, CYP1A1 (gene 1543), sequence (P04798 whole entry, looked up): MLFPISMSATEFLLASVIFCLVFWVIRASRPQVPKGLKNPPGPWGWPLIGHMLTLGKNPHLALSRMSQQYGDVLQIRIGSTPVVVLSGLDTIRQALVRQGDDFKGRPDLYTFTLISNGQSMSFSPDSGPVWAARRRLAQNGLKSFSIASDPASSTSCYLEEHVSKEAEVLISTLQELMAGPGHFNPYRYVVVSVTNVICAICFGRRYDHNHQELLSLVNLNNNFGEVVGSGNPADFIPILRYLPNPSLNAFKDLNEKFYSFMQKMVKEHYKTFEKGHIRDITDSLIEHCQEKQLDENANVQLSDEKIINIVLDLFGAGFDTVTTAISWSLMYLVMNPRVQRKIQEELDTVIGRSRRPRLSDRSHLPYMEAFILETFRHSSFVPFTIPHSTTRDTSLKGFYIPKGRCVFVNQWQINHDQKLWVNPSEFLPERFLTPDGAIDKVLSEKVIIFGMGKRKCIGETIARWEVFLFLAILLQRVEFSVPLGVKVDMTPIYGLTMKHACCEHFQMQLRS
human CYP19A1, CYP19A1 (gene 1588), sequence (P11511 whole entry, looked up): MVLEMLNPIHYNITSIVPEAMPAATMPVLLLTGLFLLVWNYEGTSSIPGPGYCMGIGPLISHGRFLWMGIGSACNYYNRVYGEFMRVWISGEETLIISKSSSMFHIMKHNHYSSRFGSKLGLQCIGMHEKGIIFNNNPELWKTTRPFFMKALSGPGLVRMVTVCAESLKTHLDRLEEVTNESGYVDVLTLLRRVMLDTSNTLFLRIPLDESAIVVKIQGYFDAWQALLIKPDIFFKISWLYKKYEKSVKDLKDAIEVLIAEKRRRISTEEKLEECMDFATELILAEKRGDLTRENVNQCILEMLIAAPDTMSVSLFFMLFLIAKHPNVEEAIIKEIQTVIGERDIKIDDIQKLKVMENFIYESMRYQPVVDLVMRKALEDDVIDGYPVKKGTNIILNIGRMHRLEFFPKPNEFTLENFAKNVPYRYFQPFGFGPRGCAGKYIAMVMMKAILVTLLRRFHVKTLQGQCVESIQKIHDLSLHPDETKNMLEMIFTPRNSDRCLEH
human CYP2D6, CYP2D6 (gene 1565), sequence (P10635 whole entry, looked up): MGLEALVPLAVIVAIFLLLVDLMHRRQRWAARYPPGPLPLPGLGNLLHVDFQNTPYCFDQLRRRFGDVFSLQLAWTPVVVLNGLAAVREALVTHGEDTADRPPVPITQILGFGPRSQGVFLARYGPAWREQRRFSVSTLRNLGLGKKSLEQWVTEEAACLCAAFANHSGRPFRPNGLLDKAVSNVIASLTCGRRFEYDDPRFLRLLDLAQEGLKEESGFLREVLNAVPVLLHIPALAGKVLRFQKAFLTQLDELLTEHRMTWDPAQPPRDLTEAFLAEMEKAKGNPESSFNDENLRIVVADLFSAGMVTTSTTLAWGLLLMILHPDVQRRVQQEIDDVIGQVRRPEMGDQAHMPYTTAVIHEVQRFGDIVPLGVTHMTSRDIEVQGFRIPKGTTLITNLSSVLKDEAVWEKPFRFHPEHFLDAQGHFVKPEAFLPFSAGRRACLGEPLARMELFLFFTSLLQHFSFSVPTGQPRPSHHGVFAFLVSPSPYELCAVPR

**Q.** Which AC50 [1] does the source give for `CC(C)(c1ccccc1)c1ccc(O)cc1` here?
**A.** 36.1 µM (active)

**Q.** What about the AC50 [2] of the same compound?
**A.** 33.5 µM (active)

**Q.** What about the AC50 [3] of the same compound?
**A.** 38.7 µM (active)

**Q.** What about the AC50 [4] of the same compound?
**A.** 31.5 µM (active)

**Q.** What about the AC50 [5] of the same compound?
**A.** 30.9 µM (active)

**Q.** And the AC50 [6]?
**A.** 34.2 µM (active)

**Q.** What about the AC50 [7] of the same compound?
**A.** 30.4 µM (active)

**Q.** What about the AC50 [8] of the same compound?
**A.** 7.47 µM (active)

**Q.** And the outcome [9]?
**A.** inactive

**Q.** What about the AC50 [10] of the same compound?
**A.** 10 µM (active)

**Q.** What about the outcome [11] of the same compound?
**A.** inactive

**Q.** What does the source list for `NS(=O)(=O)C(F)(F)C(F)(F)C(F)(F)C(F)(F)C(F)(F)C(F)(F)C(F)(F)C(F)(F)F`?
**A.** AC50 [1]: 31.2 µM (active) and 54.2 µM (active) and 54.5 µM (active); AC50 [2]: 20 µM (active) and 45.5 µM (active) and 49 µM (active); AC50 [3]: 34.6 µM (active) and 51.3 µM (active) and 56.3 µM (active); AC50 [4]: 33.6 µM (active) and 48 µM (active) and 55.1 µM (active); AC50 [5]: 31.8 µM (active) and 43.3 µM (active) and 44.3 µM (active); AC50 [6]: 32.2 µM (active) and 43.5 µM (active) and 51.1 µM (active); AC50 [7]: 27.6 µM (active) and 47.4 µM (active) and 44.9 µM (active); AC50 [10]: 1.97 µM (active)

**Q.** For `CCSC(=O)N(CC)C1CCCCC1`, which outcome [1] is on record?
**A.** inactive

**Q.** What about the outcome [2] of the same compound?
**A.** inactive

**Q.** And the outcome [3]?
**A.** inactive

**Q.** And the outcome [4]?
**A.** inactive

**Q.** And the outcome [5]?
**A.** inactive

**Q.** And the outcome [6]?
**A.** inactive

**Q.** What about the outcome [7] of the same compound?
**A.** inactive

**Q.** For `C=CC(N)=O`, which outcome [1] is on record?
**A.** inactive

**Q.** And the outcome [2]?
**A.** inactive

**Q.** What about the outcome [4] of the same compound?
**A.** inactive

**Q.** What about the outcome [5] of the same compound?
**A.** inactive

**Q.** And the outcome [6]?
**A.** inactive

**Q.** And the outcome [7]?
**A.** inactive

**Q.** With `O=S(=O)(O)C(F)(F)C(F)(F)C(F)(F)C(F)(F)C(F)(F)C(F)(F)F` as the compound, how does the outcome [1] read?
**A.** inactive

**Q.** And the outcome [2]?
**A.** inactive

**Q.** And the outcome [4]?
**A.** inactive

**Q.** And the outcome [5]?
**A.** inactive

**Q.** What about the outcome [6] of the same compound?
**A.** inactive

**Q.** What about the outcome [7] of the same compound?
**A.** inactive

**Q.** What about the outcome [12] of the same compound?
**A.** inactive

**Q.** And the AC50 [13]?
**A.** 9.34 µM (active)

**Q.** And the AC50 [10]?
**A.** 0.0791 µM (active)

**Q.** Which outcome [1] does the source give for `O=S(=O)(O)C(F)(F)C(F)(F)C(F)(F)C(F)(F)F` here?
**A.** inactive

**Q.** What about the outcome [2] of the same compound?
**A.** inactive

**Q.** What about the outcome [4] of the same compound?
**A.** inactive

**Q.** What about the outcome [5] of the same compound?
**A.** inactive

**Q.** What about the outcome [6] of the same compound?
**A.** inactive

**Q.** And the outcome [7]?
**A.** inactive

**Q.** For `CC#Cc1cc(C)nc(Nc2ccccc2)n1`, which outcome [1] is on record?
**A.** inactive

**Q.** What about the outcome [2] of the same compound?
**A.** inactive

**Q.** What about the outcome [4] of the same compound?
**A.** inactive

**Q.** What about the outcome [5] of the same compound?
**A.** inactive

**Q.** And the AC50 [6]?
**A.** 28.3 µM (active)

**Q.** And the outcome [7]?
**A.** inactive

**Q.** And the AC50 [14]?
**A.** 0.617 µM (active)

**Q.** What about the AC50 [13] of the same compound?
**A.** 1.96 µM (active)

**Q.** For `CCCCCCCCOC(=O)c1ccccc1C(=O)OCCCCCCCC`, which outcome [1] is on record?
**A.** inactive

**Q.** What about the outcome [2] of the same compound?
**A.** inactive

**Q.** And the AC50 [4]?
**A.** 5.6 µM (active)

**Q.** What about the outcome [5] of the same compound?
**A.** inactive

**Q.** And the outcome [6]?
**A.** inactive

**Q.** What about the outcome [7] of the same compound?
**A.** inactive

**Q.** With `CCC(C)(c1ccc(O)cc1)c1ccc(O)cc1` as the compound, how does the AC50 [1] read?
**A.** 20 µM (active)

**Q.** What about the AC50 [2] of the same compound?
**A.** 16.8 µM (active)

**Q.** And the AC50 [4]?
**A.** 29.8 µM (active)

**Q.** And the AC50 [5]?
**A.** 16 µM (active)

**Q.** What about the AC50 [6] of the same compound?
**A.** 28.5 µM (active)

**Q.** What about the outcome [7] of the same compound?
**A.** inactive

**Q.** What about the AC50 [8] of the same compound?
**A.** 4.81 µM (active)

**Q.** And the AC50 [10]?
**A.** 6.47 µM (active)

**Q.** What about the outcome [11] of the same compound?
**A.** inactive

**Q.** And the AC50 [15]?
**A.** 4.4 µM (active)
